± gives the standard deviation of the averaged measurements. Over roughly 33,000 sequences, “E-score (rank enrichment, -0.5 to 0.5)” has its median near -0.0068; the highest 2% begin near 0.24. This is one part of a sample in which the highest values are shown more often than they occur.
System: muMax20 (Max(13-93) K31hArg/K57hArg, M65Nle)
Assay: PBM 8-mer E-score (E-score (rank enrichment, -0.5 to 0.5)); higher = stronger preferential binding
Method: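 Protein binding microarray (universal PBM chip covering all 10-mers in fixed probe flanks) with chemically synthesized human Max(13-93) bHLH-LZ analogs (not full-length Max) bearing noncanonical residues (hArg, Tha, Aib, Nle at 65) and aromatic Cys staples. Read-out per 8-mer (and its reverse complement): E-score (rank-based enrichment, -0.5 to 0.5) and Z-score of median probe intensity.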

Row | Sequence | PBM 8-mer E-score
1 | CTATACTA | 0.081 ± 0.083
2 | GAGCCAAC | -0.0474 ± 0.026
3 | ATATAATG | 0.2202 ± 0.001
4 | CGCATCTA | 0.176 ± 0.0097
5 | CTATAATA | 0.165 ± 0.0056
6 | ACTCCAGA | -0.0288 ± 0.033
7 | AAATATAC | 0.209 ± 0.032
8 | AACACCAA | 0.239 ± 0.018
9 | TATTATCA | 0.161 ± 0.013
10 | ATTTTCAC | -0.00186 ± 0.074
11 | CCACGTGA | 0.43 ± 0.082
12 | ATGCATGC | 0.198 ± 0.11
13 | ACAAAAAT | 0.241 ± 0.05
14 | CAGCCAAG | -0.147 ± 0.066
15 | TAATGTAA | 0.252 ± 0.024
16 | AATTTTCG | 0.0133 ± 0.1
17 | ACGTGTAG | 0.19 ± 0.087
18 | TCGAGAGA | -0.0503 ± 0.027
19 | AAAACAAG | 0.111 ± 0.034
20 | ATATCACG | 0.294 ± 0.068
21 | ATAATAAG | 0.247 ± 0.051
22 | GAAAACGA | 0.0327 ± 0.09
23 | AACATAAC | 0.18 ± 0.13
24 | ATGAGACC | -0.0938 ± 0.12
25 | ACATTATA | 0.21 ± 0.031
26 | ACATAATC | 0.0995 ± 0.051

Row | Sequence | PBM 8-mer E-score
27 | CGTGGTAA | 0.215 ± 0.06
28 | AAATCCGT | -0.0161 ± 0.1
29 | AATGTGAA | 0.211 ± 0.056
30 | ACTTTGAT | 0.142 ± 0.062
31 | ACGTTATA | 0.228 ± 0.019
32 | CCACAGGG | -0.0979 ± 0.07
33 | CTAAAGCA | 0.0825 ± 0.012
34 | GCGCTTCA | -0.115 ± 0.063
35 | TCCAGCAA | 0.0563 ± 0.029
36 | TACTACAA | 0.286 ± 0.0027
37 | AAACAAAC | 0.154 ± 0.025
38 | AACATACC | 0.0171 ± 0.02
39 | AAACTTGC | 0.203 ± 0.058
40 | AGAACTAC | 0.126 ± 0.015
41 | AAGACACT | 0.186 ± 0.0044
42 | GATGAATC | 0.0791 ± 0.018
43 | ACTTATAA | 0.0449 ± 0.25
44 | AGTTGCAC | -0.00822 ± 0.011
45 | ATTCATTC | 0.287 ± 0.035
46 | ACGTGTCC | 0.166 ± 0.052
47 | CAATACTA | 0.16 ± 0.062
48 | CTGTAAAA | 0.0545 ± 0.043
49 | ATGTAAAT | 0.154 ± 0.09
50 | AGGGGTAG | 0.123 ± 0.011
51 | CAAACCCA | 0.212 ± 0.0064
52 | AAAAACCC | -0.0325 ± 0.027

Row | Sequence | PBM 8-mer E-score
53 | ATGTGAAA | 0.317 ± 0.057
54 | AATGTTGT | 0.28 ± 0.01
55 | CCCACCCG | 0.186 ± 0.028
56 | CGAAAATA | 0.00928 ± 0.085
57 | CAAAACCA | 0.0801 ± 0.046
58 | CACGTGAA | 0.368 ± 0.099
59 | CTTTGAAA | 0.159 ± 0.0086
60 | AAGAGCAC | 0.00129 ± 0.0028
61 | ACACAGGA | 0.0105 ± 0.0057
62 | ATATAACG | 0.269 ± 0.044
63 | CCCACCCA | 0.269 ± 0.099
64 | ACGTGATA | 0.33 ± 0.082
65 | AATACATT | 0.158 ± 0.021
66 | CTGATGTA | -0.0502 ± 0.023
67 | AAGTAACA | 0.152 ± 0.018
68 | GAGGTAGA | 0.0124 ± 0.047
69 | AAACGGCT | -0.0843 ± 0.069
70 | CAAATACA | 0.325 ± 0.037
71 | CCGTGTAA | -0.147 ± 0.048
72 | ACGCGTGA | 0.148 ± 0.14
73 | ACTGGACT | -0.0734 ± 0.014
74 | AAATCAAT | 0.192 ± 0.01
75 | CTGAGTTA | -0.0809 ± 0.031
76 | AAGTCCCA | 0.0496 ± 0.017
77 | CCTTACGC | 0.0271 ± 0.0015
78 | GTTATAAC | 0.187 ± 0.11

Row | Sequence | PBM 8-mer E-score
79 | ATTAATAG | 0.255 ± 0.09
80 | AACCAGTT | 0.0717 ± 0.038
81 | ATTAGTTA | 0.173 ± 0.015
82 | TCCATTAA | -2.5e-05 ± 0.096
83 | AATTAACA | 0.244 ± 0.008
84 | CAAGCGCA | 0.284 ± 0.019
85 | CCGTGCAC | 0.0347 ± 0.013
86 | TACGTGGA | 0.0197 ± 0.044
87 | ATAACATC | 0.249 ± 0.13
88 | CGATATAG | 0.044 ± 0.12
89 | GGGCGGAC | -0.19 ± 0.067
90 | ATACAACA | 0.254 ± 0.025
91 | ATACTACA | 0.222 ± 0.078
92 | CTGTTACA | 0.0334 ± 0.0084
93 | AACGGCAA | 0.112 ± 0.025
94 | GGCACAGA | -0.0856 ± 0.03
95 | GTCTAGTA | 0.252 ± 0.03
96 | CGAGTAAA | 0.0289 ± 0.1
97 | AACAATAT | 0.207 ± 0.061
98 | GACTTCTA | -0.149 ± 0.025
99 | AACAAACA | 0.234 ± 0.022
100 | TGCGGCAA | 0.0884 ± 0.051
101 | CAAACGTC | 0.0182 ± 0.068
102 | TGGTTACA | 0.0957 ± 0.036
103 | ACGGGTAG | -0.226 ± 0.026
104 | AACGTGGT | 0.285 ± 0.029

Row | Sequence | PBM 8-mer E-score
105 | GCTTTTTA | 0.292 ± 0.084
106 | CACTAGGG | -0.0807 ± 0.033
107 | AAGATTCC | 0.00605 ± 0.027
108 | AAGGCCGC | -0.00405 ± 0.027
109 | TTAAAGAA | 0.17 ± 0.072
110 | AACAGTAA | -0.00834 ± 0.034
111 | GCCGTACA | 0.042 ± 0.14
112 | ACCGAAAC | -0.0608 ± 0.064
113 | AACACATT | 0.0928 ± 0.081
114 | GTTATTTA | 0.222 ± 0.014
115 | CAATTTCG | 0.0689 ± 0.083
116 | CCCACAAA | 0.183 ± 0.015
117 | AATGCTAA | 0.12 ± 0.033
118 | ATTATAAG | 0.115 ± 0.13
119 | GATGTTTA | 0.0668 ± 0.12
120 | GTGCCCTA | -0.0334 ± 0.02
121 | GACATGGC | 0.0454 ± 0.031
122 | ACGTGGCT | 0.249 ± 0.1
123 | TATTGTAA | 0.242 ± 0.023
124 | GACTAAGC | -0.239 ± 0.043
125 | CCACCAAG | -0.0933 ± 0.014
126 | ACAACAAA | 0.163 ± 0.0084
127 | ATATTATG | 0.276 ± 0.015
128 | ACCGCTAC | -0.215 ± 0.034
129 | CTCGGTTC | -0.185 ± 0.018
130 | AAGCGAGG | -0.129 ± 0.12

Row | Sequence | PBM 8-mer E-score
131 | AACACGTA | 0.218 ± 0.0095
132 | GTTGTTTA | 0.32 ± 0.063
133 | CTGAAAGA | 0.0447 ± 0.09
134 | GGGGGACC | -0.296 ± 0.013
135 | ATGTGTTG | 0.225 ± 0.018
136 | ATATCACA | 0.117 ± 0.14
137 | ACGTGTGA | 0.19 ± 0.11
138 | AACAATTG | 0.131 ± 0.0086
139 | ATCGCACA | 0.0937 ± 0.045
140 | AAAAAATA | 0.271 ± 0.019
141 | AGCATGTG | 0.276 ± 0.029
142 | ATCATGTG | 0.247 ± 0.12
143 | CATTTCAA | 0.217 ± 0.053
144 | TAGGCCCA | -0.123 ± 0.016
145 | AACGTTGA | 0.212 ± 0.038
146 | AGCAGTAA | -0.0641 ± 0.1
147 | TACATAGA | 0.163 ± 0.051
148 | CGTGCTCC | 0.0253 ± 0.0099
149 | CCTCCGAA | -0.0791 ± 0.039
150 | AACGCGTG | 0.144 ± 0.01
151 | GCTCCACA | -0.0777 ± 0.035
152 | ATCACGTG | 0.445 ± 0.064
153 | ATGATAGC | 0.2152 ± 0.0016
154 | ATAATAAA | 0.217 ± 0.023
155 | CATGTCTA | 0.0944 ± 0.042
156 | CCTTTTCA | 0.295 ± 0.091

Row | Sequence | PBM 8-mer E-score
157 | TATAATAA | 0.315 ± 0.015
158 | AAATATTC | 0.249 ± 0.0014
159 | GGGAACAA | 0.144 ± 0.0098
160 | ACCCAGAC | -0.109 ± 0.007
161 | ACTTTCTC | 0.0328 ± 0.03
162 | GAACGCCA | -0.206 ± 0.021
163 | CAATCACG | 0.288 ± 0.039
164 | ATAAACTA | 0.276 ± 0.041
165 | AAATTGTT | 0.136 ± 0.14
166 | ACTGTTCC | -0.187 ± 0.12
167 | AACATTGG | -0.0243 ± 0.2
168 | CTAACACA | 0.127 ± 0.02
169 | GACATACA | 0.167 ± 0.11
170 | GTATAATA | 0.247 ± 0.093
171 | CATGTATA | 0.228 ± 0.034
172 | ATAATACG | 0.19 ± 0.015
173 | CCCACCCC | 0.258 ± 0.018
174 | ATATGCTC | 0.171 ± 0.015
175 | GGATAGAA | 0.123 ± 0.013
176 | CCCGTGCG | -0.166 ± 0.0035
